Laboratory results from PubChem BioAssay (EPA / NIEHS).
Results filed as inconclusive are left out. Activity calls are given as the source filed them. How the source made its calls, unless noted: active means hit-call score of the fitted dose curve at least 0.9, where 1 is the maximum; inactive means score below 0.9.

What was measured:
[1] = molecular target: human Peroxisome Proliferator-activated Receptor delta (PPARd), PPARD (gene 5467) (UniProt Q03181); assay: ATG_PPARd_TRANS: Attagene TRANS-FACTORIAL HepG2 Assay for human Peroxisome Proliferator-activated Receptor delta (PPARd) (AID 2283002; active means hit-call score of the fitted dose curve at least 0.9, where 1 is the maximum)
Summary of the method: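 Read-out is induced reporter mRNA, quantified by RT-PCR with fluorescent labelling and capillary electrophoresis after 24 h dosing. Cells are HepG2 transiently carrying multiple GAL4-UAS reporter units driven by exogenous NR-GAL4 chimeras; DMSO serves as baseline.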

[2] = read-out: Intercellular Adhesion Molecule 1 (ICAM1), ICAM1 (gene 3383); assay: BSK_3C_ICAM1: BioMAP Diversity Plus: 3C Assay for Intercellular Adhesion Molecule 1 (ICAM1) Biomarker Activity (AID 2283003); conditions: primary human endothelial cells (HUVEC); actives raise or lower the signal
Summary of the method: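 Primary human umbilical vein endothelial cells in the BioMAP 3C system were exposed to chemicals for 24 h, then ICAM-1 was quantified by ELISA. Activity was fitted bidirectionally against the DMSO negative control baseline.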

[3] = BSK_3C_Proliferation: Cell Proliferation Assessment in the BioMAP Diversity Plus: 3C Assay (AID 2283006); conditions: primary human endothelial cells (HUVEC);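 on AC50: potency may reflect either rise or fall in cell number versus DMSO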
Summary of the method: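 Human umbilical vein endothelial cells were grown sub-confluent and exposed to chemical for 48 h, then fixed with 10% TCA and stained with 0.1% sulforhodamine B; absorbance at 560 nm gave relative cell number, fitted bidirectionally against DMSO baseline.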

[4] = molecular target: Peroxisome proliferator-activated receptor gamma (Homo sapiens) (UniProt P37231); assay: ATG_PPARg_TRANS: Attagene TRANS-FACTORIAL HepG2 Assay for human Peroxisome Proliferator-activated Receptor-gamma (PPARg) (AID 2283007; active means hit-call score of the fitted dose curve at least 0.9, where 1 is the maximum)
Summary of the method: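 Read-out: reporter mRNA induction, detected by fluorescence after RT-PCR and capillary electrophoresis. Transiently transfected human HepG2 liver cells carrying a chimeric NR-Gal4 construct were dosed for 24 h; activity was fitted upward relative to DMSO.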

[5] = molecular target: Nuclear receptor subfamily 1 group I member 2 (Homo sapiens) (UniProt O75469); assay: ATG_PXR_TRANS: Attagene TRANS-FACTORIAL HepG2 Assay for human Pregnane X Receptor (PXR) (AID 2283008; active means hit-call score of the fitted dose curve at least 0.9, where 1 is the maximum)
Summary of the method: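 Measures mRNA induction of a GAL4-UAS-driven reporter in human HepG2 cells transiently expressing PXR fused to Gal4, following 24 h treatment. DMSO served as negative control and baseline.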

[6] = molecular target: human RAR-related Orphan Receptor gamma (RORg), RORC (gene 6097) (UniProt P51449); assay: ATG_RORg_TRANS: Attagene TRANS-FACTORIAL HepG2 Assay for human RAR-related Orphan Receptor gamma (RORg) (AID 2283011; active means hit-call score of the fitted dose curve at least 0.9, where 1 is the maximum)
Summary of the method: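 Activity is scored as increase in GAL4-UAS reporter mRNA over DMSO, detected by fluorescent RT-PCR and capillary electrophoresis in HepG2 cells transiently expressing a RORg-Gal4 chimera, 24 h after dosing.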

[7] = molecular target: Retinoic acid receptor RXR-alpha (Homo sapiens) (UniProt P19793); assay: ATG_RXRa_TRANS: Attagene TRANS-FACTORIAL HepG2 Assay for human Retinoid X Receptor alpha (RXRa) (AID 2283012; active means hit-call score of the fitted dose curve at least 0.9, where 1 is the maximum)
Summary of the method: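 HepG2 cells transiently transfected with multiplexed GAL4-UAS reporter units and chimeric NR-GAL4 fusions, dosed 24 h. Reporter mRNA measured by RT-PCR, FAM labelling, HpaI digestion and capillary electrophoresis; gain-of-signal fitted relative to DMSO baseline.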

[8] = molecular target: human Thyroid Receptor alpha (THRa1), THRA (gene 7067) (UniProt P10827); assay: ATG_THRa1_TRANS: Attagene TRANS-FACTORIAL HepG2 Assay for human Thyroid Receptor alpha (THRa1) (AID 2283014; active means hit-call score of the fitted dose curve at least 0.9, where 1 is the maximum)
Summary of the method: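 First, HepG2 cells receive multiple GAL4-UAS reporter units and the chimeric receptor. They are then dosed for 24 h, after which RNA is reverse-transcribed, amplified, labelled, HpaI-cut and sized by capillary electrophoresis; gain relative to DMSO is scored.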

[9] = read-out: E-selectin (Homo sapiens) (UniProt P16581); assay: BSK_3C_Eselectin: BioMAP Diversity Plus: 3C Assay for Eselectin Biomarker Activity (AID 2283015); conditions: primary human endothelial cells (HUVEC); actives raise or lower the signal
Summary of the method: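 Human vascular endothelium from umbilical vein is exposed to test chemicals for 24 h. E-selectin levels are read by ELISA and compared with DMSO controls.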

[10] = read-out: Interleukin-1 alpha (IL1a), IL1A (gene 3552); assay: BSK_BE3C_IL1a: BioMAP Diversity Plus: BE3C Assay for Interleukin-1 alpha (IL1a) Biomarker Activity (AID 2283016); conditions: primary human bronchial epithelial cells; actives raise or lower the signal
Summary of the method: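 Human primary bronchial epithelial cells (BE3C system) were dosed with compound and IL-1a measured by ELISA 24 h later. Activity was fitted bidirectionally against DMSO baseline; cytotoxicity was tracked in parallel cultures by SRB total-protein staining.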

[11] = read-out: Monocyte Chemoattractant Protein-1 (MCP1), CCL2 (gene 6347); assay: BSK_3C_MCP1: BioMAP Diversity Plus: 3C Assay for Monocyte Chemoattractant Protein-1 (MCP1) Biomarker Activity (AID 2283017); conditions: primary human endothelial cells (HUVEC); actives raise or lower the signal
Summary of the method: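 Endothelial cells from human umbilical vein are dosed with chemical, cultured 24 h, then assayed for MCP-1 by ELISA; both increases and decreases are modelled against DMSO controls.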

[12] = read-out: Monocyte Chemoattractant Protein-1 (MCP1), CCL2 (gene 6347); assay: BSK_4H_MCP1: BioMAP Diversity Plus: 4H Assay for Monocyte Chemoattractant Protein-1 (MCP1) Biomarker Activity (AID 2283018); conditions: primary human endothelial cells (HUVEC); actives raise or lower the signal
Summary of the method: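 Human umbilical vein endothelial cells (4H system) dosed with chemical; MCP-1 measured by ELISA 24 h after dosing. Bidirectional curve fitting against DMSO negative control as baseline; parallel SRB total-protein staining tracks overt cytotoxicity.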

[13] = read-out: Human Leukocyte Antigen - DR isotype (HLADR), HLA-DRA (gene 3122); assay: BSK_3C_HLADR: BioMAP Diversity Plus: 3C Assay for Human Leukocyte Antigen - DR isotype (HLADR) Biomarker Activity (AID 2283019); conditions: primary human endothelial cells (HUVEC); actives raise or lower the signal
Summary of the method: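 Endothelial cells from human umbilical vein are treated with test chemical; after 24 h, HLA-DR levels are measured by ELISA. Data are fitted in both directions using DMSO as the baseline.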

[14] = read-out: Interleukin-8 (IL8), CXCL8 (gene 3576); assay: BSK_3C_IL8: BioMAP Diversity Plus: 3C Assay for Interleukin-8 (IL8) Biomarker Activity (AID 2283020); conditions: primary human endothelial cells (HUVEC); actives raise or lower the signal
Summary of the method: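 Primary human umbilical vein endothelial cells (3C system) were exposed to test chemical for 24 h, then IL-8 was quantified by ELISA. Responses were fitted bidirectionally against DMSO vehicle as baseline.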

[15] = read-out: Monokine induced gamma interferon (MIG), CXCL9 (gene 4283); assay: BSK_3C_MIG: BioMAP Diversity Plus: 3C Assay for Monokine induced gamma interferon (MIG) Biomarker Activity (AID 2283021); conditions: primary human endothelial cells (HUVEC); actives raise or lower the signal;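 on AC50: MIG protein level measured by immunoassay in the treated endothelial cultures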
Summary of the method: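 Primary human umbilical vein endothelial cells in the 3C system were exposed to chemical for 24 h, after which MIG was quantified by ELISA. Activity was fitted bidirectionally against DMSO as negative control and baseline.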

[16] = molecular target: human Retinoic Acid Receptor beta (RARb), RARB (gene 5915) (UniProt P10826); assay: ATG_RARb_TRANS: Attagene TRANS-FACTORIAL HepG2 Assay for human Retinoic Acid Receptor beta (AID 2283004; active means hit-call score of the fitted dose curve at least 0.9, where 1 is the maximum)
Summary of the method: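 HepG2, transient MRTU transfection, NR–Gal4 chimera, 24 h treatment; RT-PCR plus CE fluorescence detection of reporter mRNA; gain of signal vs DMSO.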

[17] = molecular target: human Retinoid X Receptor beta (RXRb), RXRB (gene 6257) (UniProt P28702); assay: ATG_RXRb_TRANS: Attagene TRANS-FACTORIAL HepG2 Assay for human Retinoid X Receptor beta (RXRb) (AID 2283013; active means hit-call score of the fitted dose curve at least 0.9, where 1 is the maximum)
Summary of the method: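 HepG2 cells transiently transfected with multiplexed reporter units driven by GAL4-UAS and exogenous chimeric NR-Gal4 proteins; treated 24 h. Reporter mRNA measured by RT-PCR, 6-FAM labelling and capillary electrophoresis; gain-of-signal fitted versus DMSO baseline.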

[18] = BSK_3C_SRB: Viability Assessment in the BioMAP Diversity Plus: 3C Assay (AID 2283023); conditions: primary human endothelial cells (HUVEC);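 further: fitted both ways against DMSO so a hit may be signal rise or drop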
Summary of the method: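 Cells were dosed with chemical, cultured 24 h, fixed with 10% TCA, stained with 0.1% SRB and read at 560 nm. Human umbilical vein endothelium was used; DMSO served as negative control and baseline.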

[19] = molecular target: human RAR-related Orphan Receptor beta (RORb), RORB (gene 6096) (UniProt Q92753); assay: ATG_RORb_TRANS: Attagene TRANS-FACTORIAL HepG2 Assay for human RAR-related Orphan Receptor beta (RORb) (AID 2283010; active means hit-call score of the fitted dose curve at least 0.9, where 1 is the maximum)
Summary of the method: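 HepG2 cells were transiently transfected with multiplexed GAL4-UAS reporter units expressing chimeric nuclear receptor–GAL4 proteins, then dosed for 24 h. Reporter mRNA was quantified by RT-PCR with fluorescent labelling and capillary electrophoresis; gain of signal was fitted relative to DMSO.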

[20] = molecular target: human Vitamin D Receptor (VDR), VDR (gene 7421) (UniProt P11473); assay: ATG_VDR_TRANS: Attagene TRANS-FACTORIAL HepG2 Assay for human Vitamin D Receptor (VDR) (AID 2283022; active means hit-call score of the fitted dose curve at least 0.9, where 1 is the maximum)
Summary of the method: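 Fluorescence of labelled reporter cDNA fragments, resolved by capillary electrophoresis, gives mRNA induction after 24 h treatment of HepG2 cells carrying transfected Gal4-fusion reporter units. Activity is fitted in the positive direction with DMSO as baseline.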

Measured: AC50

Sequence of human Thyroid Receptor alpha (THRa1), THRA (gene 7067) (P10827 whole entry, looked up, the tested form may be a part): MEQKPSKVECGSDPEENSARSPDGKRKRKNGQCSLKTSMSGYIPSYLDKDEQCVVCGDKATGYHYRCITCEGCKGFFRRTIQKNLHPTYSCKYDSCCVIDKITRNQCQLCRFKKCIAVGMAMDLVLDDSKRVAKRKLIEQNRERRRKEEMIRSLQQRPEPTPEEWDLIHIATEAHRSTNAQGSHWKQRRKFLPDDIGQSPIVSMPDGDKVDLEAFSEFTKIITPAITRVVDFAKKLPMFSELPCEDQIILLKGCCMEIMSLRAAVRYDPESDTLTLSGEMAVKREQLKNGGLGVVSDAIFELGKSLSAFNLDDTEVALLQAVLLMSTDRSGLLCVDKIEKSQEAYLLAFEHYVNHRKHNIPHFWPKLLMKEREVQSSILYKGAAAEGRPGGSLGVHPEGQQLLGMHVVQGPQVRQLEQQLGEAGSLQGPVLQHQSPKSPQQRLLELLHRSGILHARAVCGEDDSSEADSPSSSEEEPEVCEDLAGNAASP
Sequence of Nuclear receptor subfamily 1 group I member 2 (Homo sapiens) (O75469 whole entry, looked up, the tested form may be a part): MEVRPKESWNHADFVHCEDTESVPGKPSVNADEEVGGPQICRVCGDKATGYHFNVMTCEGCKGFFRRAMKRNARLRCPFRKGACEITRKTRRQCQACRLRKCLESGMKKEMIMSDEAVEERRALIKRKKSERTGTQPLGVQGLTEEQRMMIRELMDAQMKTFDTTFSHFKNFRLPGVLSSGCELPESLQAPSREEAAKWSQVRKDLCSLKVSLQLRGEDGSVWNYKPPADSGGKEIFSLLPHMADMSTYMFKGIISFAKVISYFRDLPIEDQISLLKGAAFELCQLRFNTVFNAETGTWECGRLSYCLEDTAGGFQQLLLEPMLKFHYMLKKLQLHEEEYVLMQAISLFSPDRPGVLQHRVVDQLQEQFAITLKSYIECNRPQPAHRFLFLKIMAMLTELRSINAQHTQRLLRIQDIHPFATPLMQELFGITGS
Sequence of E-selectin (Homo sapiens) (P16581 whole entry, looked up): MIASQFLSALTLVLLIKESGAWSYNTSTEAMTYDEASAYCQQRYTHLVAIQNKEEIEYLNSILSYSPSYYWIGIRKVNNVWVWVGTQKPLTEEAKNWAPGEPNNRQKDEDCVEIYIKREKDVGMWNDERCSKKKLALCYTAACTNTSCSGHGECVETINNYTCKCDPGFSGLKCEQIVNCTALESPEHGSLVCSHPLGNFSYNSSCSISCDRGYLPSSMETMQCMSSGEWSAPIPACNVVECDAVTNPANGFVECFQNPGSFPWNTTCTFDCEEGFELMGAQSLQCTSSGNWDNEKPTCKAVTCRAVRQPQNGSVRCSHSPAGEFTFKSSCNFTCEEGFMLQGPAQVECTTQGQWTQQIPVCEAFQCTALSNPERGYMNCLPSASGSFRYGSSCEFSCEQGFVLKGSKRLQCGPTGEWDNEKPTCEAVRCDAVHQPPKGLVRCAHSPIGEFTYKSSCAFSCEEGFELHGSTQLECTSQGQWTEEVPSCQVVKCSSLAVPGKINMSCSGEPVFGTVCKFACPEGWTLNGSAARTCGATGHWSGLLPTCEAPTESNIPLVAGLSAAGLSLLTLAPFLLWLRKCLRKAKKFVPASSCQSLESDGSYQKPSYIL
Sequence of Retinoic acid receptor RXR-alpha (Homo sapiens) (P19793 whole entry, looked up, the tested form may be a part): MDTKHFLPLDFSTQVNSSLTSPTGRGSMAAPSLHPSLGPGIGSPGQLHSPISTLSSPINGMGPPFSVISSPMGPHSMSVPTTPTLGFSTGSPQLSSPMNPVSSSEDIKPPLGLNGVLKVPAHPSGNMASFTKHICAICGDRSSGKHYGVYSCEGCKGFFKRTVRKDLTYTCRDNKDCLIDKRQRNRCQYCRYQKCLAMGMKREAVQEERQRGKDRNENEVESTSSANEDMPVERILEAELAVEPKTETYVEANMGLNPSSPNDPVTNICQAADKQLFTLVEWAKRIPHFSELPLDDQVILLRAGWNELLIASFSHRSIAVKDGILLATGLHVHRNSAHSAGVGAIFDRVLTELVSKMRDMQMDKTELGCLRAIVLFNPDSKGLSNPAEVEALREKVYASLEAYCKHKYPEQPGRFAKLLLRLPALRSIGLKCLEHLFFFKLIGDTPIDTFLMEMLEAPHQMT
Sequence of Peroxisome proliferator-activated receptor gamma (Homo sapiens) (P37231 whole entry, looked up, the tested form may be a part): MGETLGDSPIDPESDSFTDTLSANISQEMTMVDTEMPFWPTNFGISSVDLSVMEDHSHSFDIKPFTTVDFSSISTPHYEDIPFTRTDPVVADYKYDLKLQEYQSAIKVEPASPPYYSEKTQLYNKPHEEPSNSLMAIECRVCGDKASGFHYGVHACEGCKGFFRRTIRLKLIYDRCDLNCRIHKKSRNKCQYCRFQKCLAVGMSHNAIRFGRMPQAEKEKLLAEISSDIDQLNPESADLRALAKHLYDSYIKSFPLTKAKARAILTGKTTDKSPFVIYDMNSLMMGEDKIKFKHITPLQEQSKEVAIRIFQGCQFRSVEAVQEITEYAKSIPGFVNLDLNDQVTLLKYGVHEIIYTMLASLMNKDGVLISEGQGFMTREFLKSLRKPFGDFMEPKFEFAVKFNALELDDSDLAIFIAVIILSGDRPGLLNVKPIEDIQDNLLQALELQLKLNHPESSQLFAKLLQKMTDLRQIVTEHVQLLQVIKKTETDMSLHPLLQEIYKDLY
Sequence of human Retinoid X Receptor beta (RXRb), RXRB (gene 6257) (P28702 whole entry, looked up, the tested form may be a part): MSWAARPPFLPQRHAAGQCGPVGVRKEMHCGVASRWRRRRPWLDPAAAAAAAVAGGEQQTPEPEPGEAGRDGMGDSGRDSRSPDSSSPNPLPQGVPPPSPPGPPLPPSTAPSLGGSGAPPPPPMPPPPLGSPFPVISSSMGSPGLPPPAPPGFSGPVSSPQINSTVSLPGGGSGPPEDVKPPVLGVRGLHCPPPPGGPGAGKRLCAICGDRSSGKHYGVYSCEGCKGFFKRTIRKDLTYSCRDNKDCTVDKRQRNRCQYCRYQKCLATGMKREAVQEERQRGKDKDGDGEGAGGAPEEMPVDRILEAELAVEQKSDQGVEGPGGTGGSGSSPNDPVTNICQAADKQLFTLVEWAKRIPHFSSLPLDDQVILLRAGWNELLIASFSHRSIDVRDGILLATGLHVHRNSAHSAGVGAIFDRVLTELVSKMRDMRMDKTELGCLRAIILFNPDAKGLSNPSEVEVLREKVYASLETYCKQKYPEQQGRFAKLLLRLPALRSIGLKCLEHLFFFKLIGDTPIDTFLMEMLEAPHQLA
Sequence of human Retinoic Acid Receptor beta (RARb), RARB (gene 5915) (P10826 whole entry, looked up, the tested form may be a part): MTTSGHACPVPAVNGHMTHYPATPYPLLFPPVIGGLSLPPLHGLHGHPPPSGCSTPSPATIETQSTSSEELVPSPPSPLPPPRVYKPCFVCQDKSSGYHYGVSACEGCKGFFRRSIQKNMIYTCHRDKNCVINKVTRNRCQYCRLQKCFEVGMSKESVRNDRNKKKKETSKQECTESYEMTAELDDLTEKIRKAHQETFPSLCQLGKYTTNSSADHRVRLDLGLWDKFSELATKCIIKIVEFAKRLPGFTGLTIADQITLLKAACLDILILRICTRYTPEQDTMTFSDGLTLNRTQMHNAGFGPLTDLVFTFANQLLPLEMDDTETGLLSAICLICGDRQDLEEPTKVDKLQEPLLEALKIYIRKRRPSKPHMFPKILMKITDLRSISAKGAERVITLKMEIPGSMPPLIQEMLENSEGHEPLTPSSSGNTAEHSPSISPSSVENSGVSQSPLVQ
Sequence of human RAR-related Orphan Receptor gamma (RORg), RORC (gene 6097) (P51449 whole entry, looked up, the tested form may be a part): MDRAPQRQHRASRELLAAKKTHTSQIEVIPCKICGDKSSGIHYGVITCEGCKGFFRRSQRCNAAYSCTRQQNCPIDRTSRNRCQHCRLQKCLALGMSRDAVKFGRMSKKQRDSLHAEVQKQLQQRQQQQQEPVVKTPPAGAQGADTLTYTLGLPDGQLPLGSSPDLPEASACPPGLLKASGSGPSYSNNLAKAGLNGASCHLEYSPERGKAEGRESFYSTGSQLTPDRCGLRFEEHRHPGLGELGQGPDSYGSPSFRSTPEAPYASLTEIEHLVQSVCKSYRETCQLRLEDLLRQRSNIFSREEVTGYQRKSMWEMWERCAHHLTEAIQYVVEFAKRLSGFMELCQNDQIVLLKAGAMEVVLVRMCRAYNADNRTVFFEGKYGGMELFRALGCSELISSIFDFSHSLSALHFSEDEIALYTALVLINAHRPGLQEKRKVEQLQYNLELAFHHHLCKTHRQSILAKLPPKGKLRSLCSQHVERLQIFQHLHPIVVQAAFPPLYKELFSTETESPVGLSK
Sequence of human RAR-related Orphan Receptor beta (RORb), RORB (gene 6096) (Q92753 whole entry, looked up, the tested form may be a part): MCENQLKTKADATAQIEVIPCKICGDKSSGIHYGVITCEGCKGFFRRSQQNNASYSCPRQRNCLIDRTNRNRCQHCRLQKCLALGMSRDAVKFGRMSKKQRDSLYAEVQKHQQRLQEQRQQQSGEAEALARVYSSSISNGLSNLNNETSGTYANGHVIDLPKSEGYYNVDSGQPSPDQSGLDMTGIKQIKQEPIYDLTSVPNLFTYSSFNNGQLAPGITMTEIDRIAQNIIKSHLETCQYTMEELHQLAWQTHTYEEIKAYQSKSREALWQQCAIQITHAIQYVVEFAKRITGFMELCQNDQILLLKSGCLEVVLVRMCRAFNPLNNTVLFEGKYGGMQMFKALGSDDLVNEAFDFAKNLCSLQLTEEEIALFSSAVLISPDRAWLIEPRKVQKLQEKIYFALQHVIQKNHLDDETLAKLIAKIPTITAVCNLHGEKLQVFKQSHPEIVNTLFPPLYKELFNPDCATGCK
Sequence of human Peroxisome Proliferator-activated Receptor delta (PPARd), PPARD (gene 5467) (Q03181 whole entry, looked up, the tested form may be a part): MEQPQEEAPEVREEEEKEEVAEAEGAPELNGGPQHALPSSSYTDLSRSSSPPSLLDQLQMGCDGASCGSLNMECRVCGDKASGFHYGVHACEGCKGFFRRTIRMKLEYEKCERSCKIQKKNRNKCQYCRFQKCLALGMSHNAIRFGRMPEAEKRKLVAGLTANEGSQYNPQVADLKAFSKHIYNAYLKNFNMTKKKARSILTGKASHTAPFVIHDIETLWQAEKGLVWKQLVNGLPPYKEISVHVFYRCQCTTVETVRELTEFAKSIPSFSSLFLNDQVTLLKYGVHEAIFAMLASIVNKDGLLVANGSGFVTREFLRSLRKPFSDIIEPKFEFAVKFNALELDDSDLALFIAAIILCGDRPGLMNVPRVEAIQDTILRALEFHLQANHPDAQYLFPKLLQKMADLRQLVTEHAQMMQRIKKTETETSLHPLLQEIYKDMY

O=C1c2ccccc2C(=O)N1CCc1noc(-c2ccc(CN3CCCCCC3)s2)n1
active: [5] 2.72 µM | [13] 26.7 µM
not listed: [16] | [17] | [18] | [19] | [20]
inactive: all other assays above

CC(C)(C)c1cc(/C=C2\SC(N)=NC2=O)cc(C(C)(C)C)c1O
active: [2] 31.7 µM | [4] 6.79 µM | [5] 4.17 µM | [9] 29.3 µM | [11] 30.6 µM | [13] 27.5 µM | [14] 30.1 µM | [15] 37.1 µM | [18] 29.1 µM
inactive: [1] | [16] | [17] | [10]

COc1cc(C(=O)NC2CCN(C)CC2)ccc1Nc1ncc2c(n1)N(C1CCCC1)CC(F)(F)C(=O)N2C
inactive: [2] | [4] | [5] | [19] | [6] | [17] | [8] | [20]
active: [1] 3.45 µM | [3] 3.69 µM | [9] 17.2 µM | [10] 10.2 µM | [11] 12 µM | [12] 5.15 µM | [13] 4.47 µM | [14] 7.74 µM | [15] 19.2 µM

CN(C)c1ccc(C(=C2C=CC(=[N+](C)C)C=C2)c2ccc(N(C)C)cc2)cc1
active: [2] 10.3 µM | [3] 2.42 µM | [4] 16.8 µM | [9] 0.815 µM | [10] 2.36 µM | [11] 0.798 µM | [12] 0.66 µM | [13] 0.344 µM | [14] 5.53 µM | [15] 9.93 µM
inactive: [1] | [16] | [7] | [8]

Cc1ccc(C(C)C)cc1
not listed: [3] | [4] | [7] | [19]
inactive: all other assays above

Cc1oc2c(NC(=O)c3c(Cl)cccc3Cl)cccc2c1C(C)(C)O
active: [3] 21.4 µM | [4] 3.28 µM | [5] 0.204 µM | [9] 13 µM | [10] 23.6 µM | [13] 21.8 µM | [18] 25 µM
not listed: [6] | [17] | [19]
inactive: all other assays above

CO[C@H]1/C=C/O[C@@]2(C)Oc3c(C)c(O)c4c(O)c(c(/C=N/N5CCN(C)CC5)c(O)c4c3C2=O)NC(=O)/C(C)=C\C=C\[C@H](C)[C@H](O)[C@@H](C)[C@@H](O)[C@@H](C)[C@H](OC(C)=O)[C@@H]1C
not listed: [5] | [17] | [19]
inactive: all other assays above

c1ccc(C[n+]2cccc3ccccc32)cc1
not listed: [6] | [7] | [16] | [18] | [19]
inactive: all other assays above

C[C@]12CC[C@@H]3c4ccc(O)cc4CC[C@H]3[C@@H]1CC[C@H]2O
active: [5] 4.02 µM [middle of 4 runs] | [9] 8.58 µM | [11] 14.3 µM | [13] 21.3 µM | [14] 13 µM | [18] 12.4 µM
not listed: [3] | [7]
inactive: all other assays above

OCCO
not listed: [4] | [6] | [7]
inactive: all other assays above

CC1=CC(=O)/C(=C(/C)O)C(=O)O1
not listed: [3] | [4] | [5] | [6] | [7] | [12] | [18]
inactive: all other assays above

NCc1cccc(C2CCN(C(=O)c3ccc(C#Cc4ccccc4F)o3)CC2)c1
active: [2] 30.1 µM | [3] 8.67 µM | [4] 1.33 µM | [5] 8.45 µM | [9] 35.6 µM | [10] 15 µM | [11] 20.8 µM | [13] 11.3 µM | [14] 23.1 µM | [15] 36.2 µM
inactive: [1] | [6] | [17] | [8] | [20]

c1ccc2n[nH]nc2c1
not listed: [6] | [12] | [16] | [17] | [20]
inactive: all other assays above
